# Shown are actives, neighbours in structure and some others; about 7.5% of the full set was active somewhere.
# SMN2 splice enh – qHTS Assay for Enhancers of SMN2 Splice Variant Expression | HEK293 SMN2-luciferase splicing reporter, luminescence, 30-36 h | Potency, µM (highest dose often 46.1 µM), for the others: top-dose activity change, positive = activation, most hits filed as activators | 210,000 compounds, 2.8% hits | AID 1458, 2008; note: % of control where 0% means no effect; nearly all actives have a fitted effect of over 55% in size
#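 HEK293 cells carry an SMN2 […]–luciferase reporter in which exon 7 inclusion puts luciferase in frame. Cells were plated 10-12 h before compound addition, then incubated 30-36 h at 37C. ONE-Glo luminescence was read; sodium butyrate at 4.5 mM final served as control.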
# ELG1 genotox – qHTS screen for small molecules that induce genotoxicity in human embryonic kidney (HEK293T) cells expressing luciferase-tagged ELG1; AID 504466, 2011; Potency, µM (highest dose often 46 µM), inactives show top-dose activity change, positive = activation, hits mostly activators; 330,000 compounds, 1.3% hits; HEK293T ELG1-luciferase reporter, luminescence, 16 h; note: % of control where 0% means no effect; nearly all actives have a fitted effect of over 60% in size
#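 Genotoxic stress is detected as increased luminescence from luciferase-tagged ELG1 in HEK293T cells, measured with ONE-Glo after a 16 hr treatment at 37 °C.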
# Rab9 promoter act – qHTS Assay for Rab9 Promoter Activators. Huh7 Rab9 promoter-luciferase reporter, luminescence, 24 h. Potency, µM (series often up to 9.22 µM), inactives show at the highest dose activation, negative = inhibition, most hits filed as activators. 320,000 compounds, 2.8% hits. AID 485297, 2010; note: % of control where 0% means no effect; nearly all actives have a fitted effect of over 60% in size
#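 Using Huh7 cells stably transfected with Rab9 promoter–luciferase, compounds were incubated 24 h at 37 °C, 5% CO2; luciferase luminescence was read 10 min after reagent addition.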
# NPC1 prom act – qHTS Assay for NPC1 Promoter Activators; Potency, µM (series often up to 9.22 µM), inactives show top-dose activation, hits mostly activators; 320,000 compounds, 2.4% hits; Huh7 NPC1 promoter luciferase reporter, 24 h; note: % of control where 0% means no effect; nearly all actives have a fitted effect of over 60% in size
#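 Luminescence from an NPC1 promoter-driven luciferase reporter in stably transfected Huh7 cells was measured after 24 h compound treatment at 37 °C, followed by 10 min ambient incubation with luciferase detection reagent.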
# FLuc counter – qHTS profiling assay for firefly luciferase inhibitor/activator using purifed enzyme and Km concentrations of substrates (counterscreen for miR-21 project); Potency, µM (series often up to 57.5 µM), for the others: at the highest dose activity change, negative = inhibition, actives largely listed as inhibitors; 360,000 compounds, 6.9% hits; purified FLuc, Km substrates, luminescence inhibition;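 note: plate controls were vehicle for no effect and reference inhibitor for full effect; nearly all actives have a fitted effect of over 55% in size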
# Target sequence (P08659 whole entry, looked up): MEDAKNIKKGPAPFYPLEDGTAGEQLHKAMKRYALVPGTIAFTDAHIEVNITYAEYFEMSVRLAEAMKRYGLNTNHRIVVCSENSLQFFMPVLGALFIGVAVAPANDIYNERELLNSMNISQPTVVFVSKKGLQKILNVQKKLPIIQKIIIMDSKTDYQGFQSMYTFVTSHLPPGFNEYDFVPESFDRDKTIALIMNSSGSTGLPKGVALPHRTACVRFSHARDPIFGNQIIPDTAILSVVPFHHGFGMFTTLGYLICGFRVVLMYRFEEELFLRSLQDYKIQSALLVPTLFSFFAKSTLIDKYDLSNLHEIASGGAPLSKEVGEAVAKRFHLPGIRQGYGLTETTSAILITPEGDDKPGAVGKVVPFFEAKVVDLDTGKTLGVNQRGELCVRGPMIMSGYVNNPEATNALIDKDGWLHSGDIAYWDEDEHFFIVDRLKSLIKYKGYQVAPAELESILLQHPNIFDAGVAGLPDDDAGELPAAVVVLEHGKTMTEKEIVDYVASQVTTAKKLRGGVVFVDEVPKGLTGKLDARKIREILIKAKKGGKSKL
#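 Biochemical qHTS of compounds, final roughly 60 µM downward over six points, against 10 nM purified firefly luciferase using Km concentrations of substrates (10 uM D-luciferin, 10 uM ATP) in Tris acetate pH 7.5 buffer; luminescence output.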
# Starred values were filed as active, the others as inactive; u = inconclusive; x = no result given. Calls come from the whole dose curve; as a rule, active = well fitted curve in the direction sought with a large enough effect; inconclusive = small, poorly fitted or top-dose-only effect, or another doubt; inactive = no such curve, though single readings can be large; an effect the other way counts as inactive or inconclusive. Potency is the fitted concentration of half-maximal effect.
SMILES,SMN2 splice enh,ELG1 genotox,Rab9 promoter act,NPC1 prom act,FLuc counter
COC(=O)c1sc(N2C(=O)C(O)=C(C(=O)c3ccc(C)o3)C2c2ccc([N+](=O)[O-])cc2)nc1C (centres undefined),x,u,1.78µM*,3.55µM*,19µM*
O=C(OCCCCOC(=O)c1ccccc1)c1ccccc1,x,-2.2%,-6.1%,-6.8%,-0.5%
Cc1cccc(C(=O)NC(=S)Nc2ccccc2C(F)(F)F)c1,2.0%,-1.3%,11.8%,17.3%,-19.0%
CC(C)=C(C#N)c1nc2ccccc2s1,-3.8%,0.0%,-9.1%,-0.8%,-13.9%
Cc1ccc(-n2nc(C)c3c2OC(N)=C(C#N)C3c2ccoc2)cc1 (centres undefined),7.5%,0.9%,12.2%,7.0%,10.7µM*
Cc1ccnc(NC(=O)C2CCN(S(=O)(=O)c3cccc4nsnc34)CC2)c1,-14.0%,-26.2%,-6.8%,0.2%,3.6%
COc1cccc(N=Nc2ccc3ccccc3c2O)c1,x,u,3.98µM*,u,0.338µM*
O=C(N/N=C/c1ccc(N2CCOCC2)cc1)c1ccc(NS(=O)(=O)c2cccs2)cc1,-3.3%,-0.8%,0.4%,1.2%,7.57µM*
O=C(c1ccc(Cl)cc1)c1cnc(-c2ccc(Cl)cc2)s1,u,6.5%,25.3%,15.8%,1.7%
C/C(=N\NC(=O)c1ccc(Br)cc1)c1cccc(NC(=O)c2cccnc2)c1,u,0.4%,21.3%,14.7%,12µM*
CCCOc1ccc(/C=N/Nc2ccccc2[N+](=O)[O-])c(O)c1,-94.6%,u,u,u,0.107µM*
O=C(COc1ccc(Cl)cc1Cl)Nc1cccnc1,-9.3%,u,-4.6%,17.9%,6.75µM*
O=C(c1ccc2c(c1)OCCO2)N(Cc1cccnc1)c1nc2c(F)cccc2s1,x,x,x,x,16.9µM*
CC(C)(C)OC(=O)N1CCC(NC(=O)c2nc[nH]c2C(=O)NCC(=O)OCc2ccccc2)CC1,x,-2.6%,-1.3%,0.6%,-0.5%
Cc1nc2ccc(-c3nc4ccc(N)cc4[nH]3)cc2[nH]1,x,-2.9%,u,u,4.78µM*
CN(C)C(=O)c1cc(C(=O)c2ccc(F)cc2Cl)c[nH]1,x,13.5%,24.5%,u,u
COc1cc(NC(=O)c2ccnnc2)cc(C(=O)Nc2cccc(C(F)(F)F)c2)c1,x,-2.0%,1.9%,0.0%,19µM*
COc1cc(NC(=O)c2ccc3c(c2)OCCO3)ccc1NC(=O)c1ccccc1Cl,x,12.1%,-0.6%,10.0%,-2.3%
O=C(/C=C/c1ccccc1Cl)NC1CCCCC1,x,u,3.55µM*,2.82µM*,10.7µM*
CCOC(=O)c1sc(NC(=O)COc2ccc3c(c2)OCO3)nc1C,x,0.2%,2.9%,0.1%,1.3%
O=C(C1CC1)N1CCN(c2nc3ccccc3s2)CC1,u,u,2.24µM*,2.82µM*,21.3µM*
COc1ccc(-n2c(SCC(C)=O)nc3sc(C)c(C)c3c2=O)cc1,x,6.5%,0.4%,-4.7%,0.2%
CC(C)c1cc(C(=O)NCCc2ccccc2)no1,x,u,2.24µM*,3.16µM*,16.9µM*
Cc1ccc(N2CC(C(=O)NNC(=O)c3ccc(F)cc3)CC2=O)cc1 (centres undefined),x,-1.0%,1.9%,0.1%,0.8%
CCC(C(=O)O)n1nnc(-c2ccc(-c3ccc(OC)cc3)cc2)n1 (centres undefined),u,u,21.9%,25.6%,9.53µM*
CN1CCN(/N=C/c2ccc(Cl)c(Cl)c2)CC1,12.6µM*,u,u,u,19µM*
COc1ccccc1-c1ccc(SCc2ccccc2)nn1,29.6%,-0.2%,u,26.5%,13.5µM*
C/C=C\C(=O)Nc1cccc(C2=NOC3(C2)C[C@H](C(N)=O)N(C(=O)/C=C/CC)C3)c1 (some centres undefined),x,3.9%,-1.9%,-4.1%,0.5%
COc1ccc(-n2c(C)cc(C(=O)CSc3ccc(NC(C)=O)cc3)c2C)cc1,-32.8%,4.3%,19.4%,28.2%,u
Cc1nc(-c2ccc(C(=O)N3CCCC3)cc2)cs1,x,-6.2%,2.82µM*,u,u

# From PubChem
